Measured values as given in PubChem BioAssay (NCI).
About 79,000 compounds went through this panel and 15% of them were active in at least one assay; those are over-represented in the sample as a whole. Activity calls are given as the source filed them. Cut-off read from the data, not from the text of the source: active = growth inhibition above about 70%; inactive = the rest.

Key:
[1] = NCI Yeast Anticancer Drug Screen. Data for the rad50 strain (AID 155);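 note: 0% = growth of vehicle-only cultures of the same strain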; conditions: S. cerevisiae rad50 strain growth inhibition; at 50.0 µM; active compounds read high
How it was run: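 Vehicle-treated cultures provide the reference for the growth inhibition reported for compound-exposed, repair-deficient yeast.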

[2] = NCI Yeast Anticancer Drug Screen. Data for the mec2-1 strain (AID 157); conditions: S. cerevisiae mec2-1 strain, at 50.0 µM, active compounds read high
How it was run: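 Readout is yeast growth inhibition, normalised to vehicle-treated controls, in the mec2-1 strain exposed to compound.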

[3] = NCI Yeast Anticancer Drug Screen. Data for the sgs1 mgt1 strain (AID 161);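 note: 0% = growth of cultures given vehicle only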; conditions: S. cerevisiae sgs1 mgt1 strain, at 50.0 µM, active compounds read high
How it was run: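 This yeast growth screen uses a strain with defined DNA-repair lesions; compound-treated growth is compared with vehicle-treated growth.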

[4] = NCI Yeast Anticancer Drug Screen. Data for the cln2 rad14 strain (AID 165);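 note: 0% = growth equal to vehicle treated cultures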; conditions: S. cerevisiae cln2 rad14 strain, at 50.0 µM, active compounds read high
How it was run: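 Relative to vehicle controls, growth inhibition of compound-treated cln2 rad14 yeast was recorded.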

[5] = NCI Yeast Anticancer Drug Screen. Data for the bub3 strain (AID 167); conditions: S. cerevisiae bub3 mutant strain, at 50.0 µM, active compounds read high
How it was run: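 Mutant yeast screening strain plus compound; vehicle-treated cultures serve as the 0% inhibition reference.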

[6] = NCI Yeast Anticancer Drug Screen. Data for the mlh1 rad18 strain (AID 175); conditions: S. cerevisiae mlh1 rad18 strain growth inhibition; at 50.0 µM; active compounds read high
How it was run: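 Test agents were incubated with a yeast strain of defined genotype (DNA damage repair defect). Inhibition of growth was derived by comparison with vehicle-exposed cultures.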

Measured: growth inhibition

Cc1ccc(C2=Nn3c(nc4sc(C)c(C)c4c3=O)SC2)cc1
inactive: [1] -27.9% | [2] -3.25% | [3] -23.1% | [4] 6.15% | [5] -22.1% | [6] -10.6%

Cc1nn2c(C(=O)O)nnc2s1
inactive: [1] -0.3% | [2] 5.25% | [3] 7.7% | [4] -21.8% | [5] -16.6% | [6] -13.8%

COc1ccc(CSC(=S)Nc2ccc(F)c(C)c2)cc1
inactive: [1] 20.8% | [2] 14.4% | [3] 17.1% | [4] 28.1% | [5] 5.1% | [6] 10.6%

CS(=O)(=O)O[C@H]1[C@H](O)c2ccccc2[C@@H]1N=[N+]=[N-]
inactive: [1] 13.5% | [2] 3.95% | [3] -2.05% | [4] -3% | [5] -10.2% | [6] -51.4%

CC(C)COC(=O)c1ccc(NC(=O)CN2CC(C)OC(C)C2)cc1 (stereo not drawn)
inactive: [1] 43.8% | [2] -10.4% | [3] 61.9% | [4] 56.5% | [5] 7.95% | [6] 47%

Brc1cc(Br)c2c(c1)CN(C1CCCCC1)CO2 (tested in a mixture with another compound)
inactive: [1] -0.15% | [2] 3.85% | [3] -0.4% | [4] -18.9% | [5] -1.6% | [6] -7.45%

COC(=O)Nc1nc2ccc(-n3c(C)nc4ccccc4c3=O)cc2[nH]1
inactive: [1] 10.8% | [2] -0.45% | [3] 6.35% | [4] 8.5% | [5] 4.95% | [6] 15.8%

COC(=O)C1=COC(OC2OC(CO)C(O)C(O)C2O)C2C(C)CC(=O)C12 (stereo not drawn)
inactive: [1] -39.2% | [2] -39% | [3] -22.4% | [4] 20.6% | [5] -29.9% | [6] -20.4%

C=CC(CO)N1CCCCC1 (stereo not drawn)
inactive: [1] -9.15% | [2] 24.6% | [3] -1.05% | [4] -8.9% | [5] -19.2% | [6] 13.9%

COc1cc2cc[n+]3c(C)c4ccc(OC)c(OC)c4cc3c2cc1OC (tested in a mixture with another compound)
inactive: [1] -4.15% | [2] 17.2% | [3] -5.3% | [4] -10.8% | [5] -3.55% | [6] 6.65%

O=C(c1ccccc1)C(c1ccccc1)S(=O)(=O)N1CCOCC1 (stereo not drawn)
inactive: [1] 1.3% | [2] 13.3% | [3] 2.85% | [4] -13.1% | [5] -11.6% | [6] -7.65%

COc1ccc(C2SCC(=O)N2NC(=O)c2ccc(NC(C)=O)cc2)c(OC)c1 (stereo not drawn)
inactive: [1] -27.7% | [2] -7.5% | [3] -23.2% | [4] 12.1% | [5] -22% | [6] -11.7%

CC(COc1ccc(Cl)cc1)OS(=O)(=O)CCCl (stereo not drawn)
inactive: [1] 14.3% | [2] 13% | [3] -16.1% | [4] -16.1% | [5] -1.1% | [6] -4.65%

CC(O)COC1CCCCC1 (stereo not drawn)
inactive: [1] -2.75% | [2] -10.9% | [3] 3.85% | [4] -7.25% | [5] -3.95% | [6] -0.95%

C=C1C(=O)O[C@@H]2/C=C(\C)CC/C=C(/COC(C)=O)C[C@@H](OC(C)=O)[C@@H]12
inactive: [1] 7.4% | [2] -28.2% | [3] 20.1% | [4] 0.35% | [5] -1.4% | [6] -30.1%

O=C(N/N=C\c1c[nH]c2ccccc12)N/N=C/c1c[nH]c2ccccc12
inactive: [1] -4.05% | [2] -21.4% | [3] -7.25% | [4] -11.2% | [5] -3.45% | [6] -37.9%

CNC1(C(N)=O)CCN(Cc2ccccc2)CC1
inactive: [1] -14.7% | [2] -10.3% | [3] -25.8% | [4] 0.75% | [5] -3.6% | [6] -8.35%

CC(=C\C=N\N(C)c1ccccc1)/C=C1\Cc2ccccc2C1=O
inactive: [1] -8.7% | [2] 2.2% | [3] -19.1% | [4] 14% | [5] -2.8% | [6] -9.65%

CCN(C(=O)/C=C/c1ccccc1)C1CCCCC1
inactive: [1] 17.2% | [2] 27.9% | [3] 53.2% | [4] 47.2% | [5] 35.5% | [6] 48.5%

Cc1ccc(S(=O)(=O)/C=C/c2ccccc2)cc1
inactive: [1] 8.15% | [2] 6.2% | [3] 1.8% | [4] -10.3% | [5] -2.45% | [6] -10.2%

COc1ccc2[nH]c3c(c2c1)[C@H](c1ccccc1)C[C@@H]1C(=O)N(c2ccccc2)C(=O)[C@H]31
inactive: [1] -5.25% | [2] -6.65% | [3] 1.75% | [4] 0.65% | [5] -8.9% | [6] -7.95%

CC(C)N1CN(C(C(=O)N[C@@H]2C(=O)N3C2SC(C)(C)C3C(=O)O)c2ccccc2)CSC1=S (stereo partly drawn)
inactive: [1] 48.8% | [2] -15.4% | [3] 3.85% | [4] -7.95% | [5] -9.85% | [6] -11.2%

CC(=O)N1CCCCCC1=O
inactive: [1] -30.3% | [2] -16.9% | [3] 25.4% | [4] -7.55% | [5] 1.95% | [6] -26.8%

NC(N)=NC(N)=Nc1ccc2ccccc2c1
inactive: [1] 58.4% | [2] 12.3% | [3] 17% | [4] 20.3% | [5] 8.6% | [6] 22.6%

NCCC(=O)NCCSSCCNC(=O)CCN
inactive: [1] -8.45% | [2] 11% | [3] 6.25% | [4] -16.8% | [5] 6.8% | [6] 15.1%

O=C(CN(Cc1ccccc1)Cc1ccccc1)NC(=O)c1ccccc1
inactive: [1] 4.5% | [2] -7.9% | [3] 8.45% | [4] -36.4% | [5] 9.55% | [6] -10.4%

O=c1nc(Nc2ccccc2)ccn1C1OC(CO)C(O)C1O (stereo not drawn)
inactive: [1] -7.95% | [2] 0.25% | [3] 0.2% | [4] 12% | [5] 7.55% | [6] 5.85%

Oc1ccc(C(O)CNCCCCCCNCC(O)c2ccc(O)c(O)c2)cc1O (stereo not drawn)
inactive: [1] -17.2% | [2] 6.65% | [3] -2% | [4] 6.5% | [5] -1.45% | [6] -4.65%

CC(C)(C)[Si](C)(C)OCCCC#CCO
inactive: [1] 12.1% | [2] -5.3% | [3] -3.85% | [4] 14.4% | [5] -13.6% | [6] 24.3%

CC(=O)Nc1ccc(C)cc1[N+](=O)[O-]
inactive: [1] -29.6% | [2] 1.15% | [3] -29.2% | [4] -29.9% | [5] -42.5% | [6] -43.2%

CCOC(=O)/C(=C/c1cccc2ccccc12)P(=O)(OCC)OCC
inactive: [1] 36.6% | [2] 50.9% | [3] 51.7% | [4] 29.4% | [5] 37.1% | [6] 52.4%

O=S(=O)(CCl)Nc1ccncc1
inactive: [1] -16.6% | [2] -9.6% | [3] -25.6% | [4] -77.2% | [5] 3.1% | [6] -16.8%

CCCC(NC(C)=O)C(=O)O (stereo not drawn)
inactive: [1] 8.6% | [2] 2.75% | [3] 2.8% | [4] -21.1% | [5] 1.15% | [6] 8%

COc1ccc2nc3ccccc3c(NCCCN(C)C)c2c1[N+](=O)[O-]
inactive: [1] -8.1% | [2] -19.6% | [3] 12.9% | [4] -22.2% | [5] -13.3% | [6] -4.7%

Oc1ccc(N=Cc2ccc3ccccc3n2)cc1
inactive: [1] 36% | [2] 1.55% | [3] 19.1% | [4] 10.3% | [5] -19.8% | [6] 4.2%

CCC(C)C1(C)OC1C(=O)OC (stereo not drawn)
inactive: [1] -2.7% | [2] -31.6% | [3] -42.4% | [4] 22.1% | [5] -41% | [6] 4.55%

Cn1ncnc1CCc1ccccc1
inactive: [1] -10.3% | [2] -3.9% | [3] -40.5% | [4] -4.55% | [5] -14% | [6] -21.1%

CCCCOC(=O)C1=NNC(=O)C1
inactive: [1] -17.6% | [2] -17.9% | [3] -11.9% | [4] -10.1% | [5] -12.3% | [6] -11.9%
